These results are taken from PubChem BioAssay (NCATS).

Inconclusive results are not listed. Activity calls are given as the source filed them. Calls follow the shape of the dose curve; as a rule, active = well fitted curve in the direction sought with a large enough effect; inconclusive = small, poorly fitted or top-dose-only effect, or another doubt; inactive = no such curve, though single readings can be large; an effect the other way counts as inactive or inconclusive.
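Also: cells exposed to compound for 40 hours.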
Potency is read from the fitted curve at half-maximal effect.

One experiment in a line: Cell Viability - NIH 3T3 (AID 541). Also: nearly all actives have a fitted effect of over 25% in size.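 As to activity change, negative = cytotoxicity: plate controls were DMSO alone for no effect and tamoxifen positive control for full effect.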 Conditions: NIH 3T3 cell viability, qHTS; activity change, negative = cytotoxicity: at 92.2 µM (top of the series). The procedure, abridged: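 AC50 values reflect concentration-dependent loss of intracellular ATP in NIH 3T3 cells after 40 hr treatment in complete culture medium, quantified by luciferase-based luminescence.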
Background: Quantitative high-throughput screening tests each substance at several concentrations.
For `c1cc(OCC2CO2)cc(OCC2CO2)c1` (stereo not given), the activity change, negative = cytotoxicity was -149% (active).

As for `Cc1cc(Nc2ccc(O)cc2)ccc1N`, the activity change, negative = cytotoxicity was -158% (active).

`CO[C@H]1/C=C/O[C@@]2(C)Oc3c(C)c(O)c4c(O)c(c5c(c4c3C2=O)NC2(CCN(CC(C)C)CC2)N=5)=NC(=O)/C(C)=C\C=C\[C@H](C)[C@H](O)[C@@H](C)[C@@H](O)[C@@H](C)[C@H](OC(C)=O)[C@@H]1C`: the Potency was 20 µM (active).

As for `O=C(OCC(COC(=O)c1ccccc1)(COC(=O)c1ccccc1)COC(=O)c1ccccc1)c1ccccc1`, the Potency entry was “inactive”.

In the case of `ClC1=C(Cl)C(Cl)(Cl)C(Cl)=C1Cl`, the activity change, negative = cytotoxicity was -125% (active).

Regarding `CC(=O)Nc1ccc(C(=O)CCl)cc1`, the Potency was 2 µM (active).

Consider `CC/C(=C(\c1ccccc1)c1ccc(OCCN(C)C)cc1)c1ccc(O)cc1`, for which the activity change, negative = cytotoxicity is -141% (active).

Turning to `Nc1ccc2cc3ccccc3cc2c1`, the Potency entry was “inactive”.

Turning to `O=C=Nc1ccc(Cc2ccc(N=C=O)cc2)cc1`, the Potency entry is “inactive”.

On to `O=[N+]([O-])c1cc([N+](=O)[O-])c2ccc(S(=O)(=O)O)cc2c1O`, for which the Potency result is “inactive”.

For `CCC(C)Nc1ccc(NC(C)CC)cc1` (stereo not given), the Potency was 5.01 µM (active).

`CNc1ccc(O)cc1`: the Potency was 25.1 µM (active).

For `C=CC(=O)OCCOCCOC(=O)C=C`, the Potency is 3.16 µM (active).

On to `O=C1OC2(c3cc(Br)c(O)c(Br)c3Oc3c2cc(Br)c(O)c3Br)c2c(Cl)c(Cl)c(Cl)c(Cl)c21`, for which the Potency was 25.1 µM (active).

Turning to `c1ccc2c(c1)ccc1cc3c(ccc4ccccc43)cc12`, the Potency entry is “inactive”.

`C/C=C1\C(=O)C[C@H]2[C@@H]3CCC4=CC(=O)CC[C@]4(C)[C@H]3CC[C@]12C`: the activity change, negative = cytotoxicity is -149% (active).

In the case of `C=C(C)c1ccccc1`, the Potency entry was “inactive”.

The next experiment in a line: Cell Viability - HUV-EC-C (AID 542). Also: nearly all actives have a fitted effect of over 35% in size. As to activity change, negative = cytotoxicity: % is scaled to controls: 0 for no effect and ±100 for the full control effect. Conditions: HUV-EC-C endothelial cell viability, qHTS; series mostly up to 92.2 µM. The essentials:
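Decrease in cellular ATP, quantified by luciferase luminescence, reflects toxicity in normal human vascular endothelial HUV-EC-C cells given compound for 40 hr in complete culture medium. Values are AC50s from concentration-response curves.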
On to `CN(C)c1ccc(C2(c3ccc(N(C)C)cc3)OC(=O)c3cc(N(C)C)ccc32)cc1`, for which the Potency entry is “inactive”.

As for `O=C(OCC(COC(=O)c1ccccc1)(COC(=O)c1ccccc1)COC(=O)c1ccccc1)c1ccccc1`, the Potency result is “inactive”.

Regarding `ClC1=C(Cl)C(Cl)(Cl)C(Cl)=C1Cl`, the Potency entry was “inactive”.

`CC(=O)Nc1ccc(C(=O)CCl)cc1`: the Potency was 50.1 µM (active).

`CC/C(=C(\c1ccccc1)c1ccc(OCCN(C)C)cc1)c1ccc(O)cc1`: the Potency is 31.6 µM (active).

Regarding `Nc1ccc2cc3ccccc3cc2c1`, the Potency result is “inactive”.

As to `c1ccc2c(c1)-c1cccc3c1c-2cc1ccccc13`, the Potency entry was “inactive”.

As to `O=C=Nc1ccc(Cc2ccc(N=C=O)cc2)cc1`, the Potency entry is “inactive”.

Consider `O=[N+]([O-])c1cc([N+](=O)[O-])c2ccc(S(=O)(=O)O)cc2c1O`, for which the Potency entry is “inactive”.

As for `Cc1cc(O)c(C(C)(C)C)cc1Sc1cc(C(C)(C)C)c(O)cc1C`, the Potency is 39.8 µM (active).

In the case of `CCC(C)Nc1ccc(NC(C)CC)cc1` (stereo not given), the Potency is 10 µM (active).

As to `c1ccc2c(c1)ccc1cc3c(ccc4ccccc43)cc12`, the Potency result is “inactive”.

Turning to `C=C(C)c1ccccc1`, the Potency entry was “inactive”.

Turning to `O=C1OC(O)C(C(Cl)Cl)=C1Cl` (stereo not given), the Potency result was “inactive”.

Regarding `Cc1ccc(S(=O)(=O)Oc2ccc(N=Nc3ccc(-c4ccc(N=Nc5c(O)ccc6cc(S(=O)(=O)O)cc(S(=O)(=O)O)c56)c(C)c4)cc3C)cc2)cc1`, the Potency is 25.1 µM (active).

A further experiment is described as follows: Cell Viability - H-4-II-E (AID 543). Also: nearly all actives have a fitted effect of over 35% in size. Conditions: H-4-II-E rat hepatoma viability; series mostly up to 92.2 µM. The procedure, abridged: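 Here, cytotoxicity is measured in the rat hepatoma line H-4-II-E as loss of intracellular ATP after 40 hr compound treatment, detected by luciferase luminescence.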
Take `c1cc(OCC2CO2)cc(OCC2CO2)c1` (stereo not given): the Potency was 39.8 µM (active).

`Cc1cc(Nc2ccc(O)cc2)ccc1N`: the Potency was 39.8 µM (active).

For `CN(C)c1ccc(C2(c3ccc(N(C)C)cc3)OC(=O)c3cc(N(C)C)ccc32)cc1`, the Potency entry is “inactive”.

On to `O=C(OCC(COC(=O)c1ccccc1)(COC(=O)c1ccccc1)COC(=O)c1ccccc1)c1ccccc1`, for which the Potency entry was “inactive”.

For the compound `ClC1=C(Cl)C(Cl)(Cl)C(Cl)=C1Cl`, the Potency result was “inactive”.

For the compound `CC(=O)Nc1ccc(C(=O)CCl)cc1`, the Potency was 10 µM (active).

In the case of `CC/C(=C(\c1ccccc1)c1ccc(OCCN(C)C)cc1)c1ccc(O)cc1`, the Potency is 39.8 µM (active).

On to `Nc1ccc2cc3ccccc3cc2c1`, for which the Potency entry is “inactive”.

In the case of `O=C=Nc1ccc(Cc2ccc(N=C=O)cc2)cc1`, the Potency entry was “inactive”.

For the compound `O=[N+]([O-])c1cc([N+](=O)[O-])c2ccc(S(=O)(=O)O)cc2c1O`, the Potency entry is “inactive”.

On to `Cc1cc(O)c(C(C)(C)C)cc1Sc1cc(C(C)(C)C)c(O)cc1C`, for which the Potency is 25.1 µM (active).

Regarding `CCC(C)Nc1ccc(NC(C)CC)cc1` (stereo not given), the Potency is 6.31 µM (active).

As to `CNc1ccc(O)cc1`, the Potency is 20 µM (active).

For the compound `C=CC(=O)OCCOCCOC(=O)C=C`, the Potency is 20 µM (active).

As for `Oc1ccc2cc(SSc3ccc4cc(O)ccc4c3)ccc2c1`, the Potency is 50.1 µM (active).

As for `c1ccc2c(c1)ccc1cc3c(ccc4ccccc43)cc12`, the Potency entry is “inactive”.

With `C/C=C1\C(=O)C[C@H]2[C@@H]3CCC4=CC(=O)CC[C@]4(C)[C@H]3CC[C@]12C`, the Potency was 39.8 µM (active).

For the compound `C=C(C)c1ccccc1`, the Potency entry was “inactive”.

The next experiment in a line: Cell Viability - SH-SY5Y (AID 544). Also: nearly all actives have a fitted effect of over 55% in size.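 As to viability change, negative = cytotoxic: 0% = DMSO alone and -100% = 100 µM tamoxifen.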 Conditions: SH-SY5Y neuroblastoma cell viability; viability change, negative = cytotoxic: at 92.2 µM (top of the series). The procedure, abridged:
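Cytotoxicity is scored as a concentration-dependent fall in intracellular ATP in human SH-SY5Y cells treated 40 hr in complete culture medium. Potency is expressed as AC50 from a Hill equation fit.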
With `c1cc(OCC2CO2)cc(OCC2CO2)c1` (stereo not given), the Potency was 0.251 µM (active).

As to `Cc1cc(Nc2ccc(O)cc2)ccc1N`, the Potency was 6.31 µM (active).

On to `CN(C)c1ccc(C2(c3ccc(N(C)C)cc3)OC(=O)c3cc(N(C)C)ccc32)cc1`, for which the Potency result is “inactive”.

As for `O=C(OCC(COC(=O)c1ccccc1)(COC(=O)c1ccccc1)COC(=O)c1ccccc1)c1ccccc1`, the Potency result was “inactive”.

`ClC1=C(Cl)C(Cl)(Cl)C(Cl)=C1Cl`: the Potency result is “inactive”.

On to `CC(=O)Nc1ccc(C(=O)CCl)cc1`, for which the Potency is 3.16 µM (active).

As for `CC/C(=C(\c1ccccc1)c1ccc(OCCN(C)C)cc1)c1ccc(O)cc1`, the Potency was 31.6 µM (active).

On to `Nc1ccc2cc3ccccc3cc2c1`, for which the Potency entry was “inactive”.

Take `c1ccc2c(c1)-c1cccc3c1c-2cc1ccccc13`: the Potency result was “inactive”.

Consider `O=C=Nc1ccc(Cc2ccc(N=C=O)cc2)cc1`, for which the Potency result is “inactive”.

In the case of `O=[N+]([O-])c1cc([N+](=O)[O-])c2ccc(S(=O)(=O)O)cc2c1O`, the Potency entry is “inactive”.

With `Cc1cc(O)c(C(C)(C)C)cc1Sc1cc(C(C)(C)C)c(O)cc1C`, the Potency was 31.6 µM (active).

As to `CCC(C)Nc1ccc(NC(C)CC)cc1` (stereo not given), the Potency was 5.01 µM (active).

For `CNc1ccc(O)cc1`, the Potency was 2 µM (active).

Regarding `C=CC(=O)OCCOCCOC(=O)C=C`, the Potency was 6.31 µM (active).

`Oc1ccc2cc(SSc3ccc4cc(O)ccc4c3)ccc2c1`: the viability change, negative = cytotoxic was -101% (active).

For `c1ccc2c(c1)ccc1cc3c(ccc4ccccc43)cc12`, the Potency entry is “inactive”.

For the compound `C/C=C1\C(=O)C[C@H]2[C@@H]3CCC4=CC(=O)CC[C@]4(C)[C@H]3CC[C@]12C`, the viability change, negative = cytotoxic is -80.2% (active).

As for `C=C(C)c1ccccc1`, the Potency entry is “inactive”.

With `O=C1OC(O)C(C(Cl)Cl)=C1Cl` (stereo not given), the Potency was 15.8 µM (active).
